# Screens (PubChem)
# DT40 TDP1 no CPT: qHTS for Inhibitors of human tyrosyl-DNA phosphodiesterase 1 (TDP1): qHTS in cells in absence of CPT; Potency, µM (series often up to 46.2 µM), inactives show at the highest dose activity change, negative = growth inhibition, usual class: inhibitors; AID 686978, 2013; DT40 Tdp1-/- hTDP1 cells, no CPT, ATP luminescence, 48 h; 15% of 420,000 active; also: % is scaled to controls: 0 for no effect and ±100 for the full control effect; nearly all actives have a fitted effect of over 55% in size
#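 Stably hTDP1-transfected Tdp1-null chicken DT40 cells were treated with library compounds minus camptothecin and grown for at least 48 hr at 37 °C, after which cellular ATP was quantified by luminescence.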
# ClpP mod: qHTS Assay for Activators of ClpP; ATP-dependent Clp protease proteolytic subunit (Bacillus subtilis (strain 168)), P80244; purified B. subtilis ClpP, FRET peptide cleavage, 20 min; Potency, µM (highest dose often 57.5 µM), without a hit: top-dose activity change, negative = active; 1.9% of 340,000 active; AID 651965, 2013; active = well fitted falling curve with a large enough effect; inconclusive = small, poorly fitted or top-dose-only effect; inactive = no such curve, though single readings can be large or run the other way; also: the source files actives as falling curves though it sought activators and does not explain the sign; nearly all actives have a fitted effect of over 65% in size
# Target sequence (P80244 whole entry, looked up): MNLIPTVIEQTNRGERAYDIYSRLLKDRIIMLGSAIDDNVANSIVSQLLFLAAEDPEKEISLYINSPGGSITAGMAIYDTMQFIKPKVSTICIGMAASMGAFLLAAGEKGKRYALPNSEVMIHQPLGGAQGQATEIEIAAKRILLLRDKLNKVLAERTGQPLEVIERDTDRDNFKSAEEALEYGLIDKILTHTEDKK
#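 Buffer: 100 mM Tris/HCl pH8, 100 mM KCl, 0.05% low protease BSA, 2.5% glycerol, 0.01% Tween-20. ClpP 10 microg/mL final; 20 min RT; delta FRET normalized to ADEP and DMSO controls.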
# TDP1 inh: blocks human tyrosyl-DNA phosphodiesterase 1; recombinant TDP1, AlphaScreen DNA substrate cleavage; Q9NUW8; 0.28% of 350,000 active; Potency, µM (highest dose often 130 µM), for inactives: at the top dose activity change, negative = inhibition, most hits filed as inhibitors; also: % is scaled to controls: 0 for no effect and ±100 for the full control effect; nearly all actives have a fitted effect of over 40% in size
#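 AlphaScreen read-out: signal falls as enzyme removes the 3' tyrosine-FITC from a 5'-biotinylated DNA oligo (15 nM, 5 min, RT). Enzyme was E. coli-made recombinant Tdp1 at 1 nM, exposed to compound for 15 min beforehand; beads 10 ug/ml, 10 min.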
# DT40 TDP1 CPT: DT40-hTDP1 cell growth loss with CPT. chicken DT40 Tdp1-/-;hTDP1 cells + 20 nM CPT, ATP luminescence, 48 h. Potency, µM (top dose mostly 46.2 µM), inactives show at the top dose activity change, negative = growth inhibition, usual class: inhibitors. 12% of 420,000 active; also: % is scaled to controls: 0 for no effect and ±100 for the full control effect; nearly all actives have a fitted effect of over 55% in size
#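 Chicken DT40 Tdp1-/- cells stably complemented with human TDP1 were seeded at 400 cells/well in medium containing 20 nM camptothecin, exposed to pin-transferred compounds, and grown at 37 °C for at least 48 hr. Viability was read as ATP luminescence.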
# * = called active by the depositor; ? = inconclusive; / = no result shown; ! = a repeat was not active; [ ] = remark or other dose. Hits are enriched below; roughly 17% of the tested compounds scored in any of these assays. Unless noted, calls follow the shape of the dose curve; as a rule, active = well fitted curve in the direction sought with a large enough effect; inconclusive = small, poorly fitted or top-dose-only effect, or another doubt; inactive = no such curve, though single readings can be large; an effect the other way counts as inactive or inconclusive. Potency is read from the fitted curve at half-maximal effect.
SMILES,DT40 TDP1 no CPT,ClpP mod,TDP1 inh,DT40 TDP1 CPT
COC(=O)C1=C(c2ccc(-c3ccccc3)c(F)c2)C[C@@H]2CC[C@H]1N2C(=O)N1CCCC1,1.2µM*,0%,0%,1.6µM*
ClC(Cl)(Cl)C(Cl)(Cl)Cl,/,/,13%,/
Cc1nc2ncnn2c(C)c1CCC(=O)N1CCC2(CC1)OCCO2,17%,-1%,3%,-11%
CC12C(C(=O)O)C1(c1ccccc1)C2C(=O)O (configuration not stated),4%,-1%,/,6%
CN(C)Cc1c[nH]c2ccccc12,13µM*!,-2%,4%,12µM*
CC(=O)N1CCc2cc(S(=O)(=O)N3CCN(c4ccc(C)cc4)C(C)C3)ccc21 (configuration not stated),21µM*,-2%,-2%[12.3 µM],23µM*
COc1ccc(/C=C/C(=O)c2c(O)n(CCC3=CCCCC3)c(=O)[nH]c2=O)cc1,?,-5%,6%,6.5µM*
CC(C)CNC(=O)c1c(N)n(Cc2ccc3c(c2)OCO3)c2nc3ccccc3nc12,?,14µM*,-14%,?
COC1C(O)C(C)OC(OC2C(Oc3cccc4c(O)c5c(=O)oc6ccc(C)c7c(=O)oc(c34)c5c67)OC(C)C(O)C2O)C1O (configuration not stated),0.82µM*,-6%,/,0.82µM*
Cc1ccc2c(c1)CC1(CN2C)C(=O)NC(=O)N(CCC2=CCCCC2)C1=O (configuration not stated),?,16µM*,2%,?
CC(C)c1ccc(NC(=O)Nc2nc(C(N)CCc3ccccc3)cs2)cc1 (configuration not stated),4.6µM*,0%,/,5.8µM*
COc1ccc(OC)c([C@H](O)[C@H](C)N)c1,/,/,6%[56.1 µM],/
Cn1c(O)c(C(=O)c2ccccc2F)c(=O)n(C)c1=O,7%,0%,-8%,-7%
CCOC(=O)[C@]12Cc3cc(Cl)ccc3[C@H]1N(Cc1ccccc1)C(=O)c1ccccc12,?,-1%,/,10µM*
CC1CCC(NC(=O)c2cc3c(=O)n(C)c4ccccc4c3n2C)CC1 (configuration not stated),?,-28%,3%,9.2µM*
COc1ccc(-n2c(=S)[nH]c3c(sc(=S)n3-c3ccccc3)c2=O)c(OC)c1,16µM*,11µM*,0%,21µM*
COC(=O)C1=C(c2ccc(C(C)=O)cc2)C[C@@H]2CC[C@H]1N2C(=O)N1CCCC1,?,2%,1%,?
NC(CP(=O)(O)O)C(=O)O (configuration not stated),-4%,/,13%[56.1 µM],-2%
O=c1c(F)cn(C2CCCO2)c(=O)n1Cc1c(F)cccc1Cl (configuration not stated),?,-2%,3%,6%
O=[N+]([O-])c1cnc[nH]1,-4%,0%,/,-9%
C[C@H]1CNC(=O)c2c(C(=O)Nc3ccc(CNC(=O)OC(C)(C)C)cc3)ncn21,9.2µM*,-3%,/,15µM*
CC(=O)c1cn(Cc2ccc(F)cc2)c2ccccc12,18µM*,-1%,/,21µM*
C#CC1(O)CCC2C3CCC4=CC(=O)CCC4(C)C3CCC21C (configuration not stated),/,/,6%[56.1 µM],/
C[C@H]1Cn2cnc(C(=O)Nc3ccc(CNC(=O)OC(C)(C)C)cc3)c2C(=O)N1,13µM*,-2%,/,?
FC(F)OC(F)(F)C(F)Cl (configuration not stated),-13%,/,/,4%
SMILES,DT40 TDP1 no CPT,ClpP mod,TDP1 inh,DT40 TDP1 CPT
CCN1C[C@]2(C)CC[C@H](OC)[C@@]34[C@@H]2[C@H](OC(C)=O)[C@]2(OCO[C@@]25C[C@@H](OC)[C@@H]2C[C@@]3(O)[C@H]5[C@@H]2OC)[C@H]14,/,/,3%[21 µM],/
Cc1ccc(-n2c(/C=C/c3ccccn3)nc3ccccc3c2=O)cc1,?,1%,/,?
Oc1ccccc1-c1ccccc1,-10%,/,4%,0%
CC(N)Cc1ccccc1Sc1ccc(O)cc1 (configuration not stated),/,/,2%,/
O=C(c1cc(-c2ccc(Cl)cc2)n[nH]1)N1CCN(S(=O)(=O)c2ccc(Br)s2)CC1,15µM*,-6%,-2%,?
COC(=O)COc1ccc(Cl)cc1Cl,12%,/,9%[56.1 µM],5%
CN=C(SCc1ccccc1)c1c(O)n(C)c(=O)n(C)c1=O,0%,-2%,-2%,-22%
Cc1cccc(-n2c(C)nc3ccccc3c2=O)n1,-2%,2%,0%,0%
O=C1NC(=O)C(=Cc2ccc(-c3ccc(S(=O)(=O)N4CCOCC4)cc3)o2)C(=O)N1,?,1%,/,?
CCOC(=O)CC(NC(=O)C(Cc1ccc(N(CCCl)CCCl)cc1)NC(C)=O)C(=O)OCC (configuration not stated),0.52µM*,/,-14%,1.5µM*
Cc1ccc(O)c(C(CCN(C(C)C)C(C)C)c2ccccc2)c1 (configuration not stated),-17%,/,5%,-10%
CCC(c1nnnn1C(C)(C)C)N1CCC2(CC1)C(=O)NCN2c1ccccc1 (configuration not stated),?,0%,/,-28%
Cc1cc2ccccc2n1-c1ccc(C(=O)N2CCC(C(=O)NCc3ccc(Cl)cc3)CC2)s1,3.7µM*,?,5%,4.1µM*
Cc1ccc(OCCOc2cccc(C=C3C(=O)NC(=O)NC3=O)c2)c(C)c1,?,/,79µM*,?
Cc1cc(O)c2c(c1)C(=O)c1cc(O)cc(O)c1C2=O,21µM*,-2%,19%[56.1 µM],18µM*
Cc1nnc2n1-c1sc(CCC(=O)N3CCOCC3)cc1C(c1ccccc1Cl)=NC2,-18%,/,13%,-12%
CN1CCN(C(=O)COc2ccc(S(=O)(=O)NCc3ccccc3)cc2Cl)CC1,3%,0%,2%,-13%
CSc1ccc(CN2CCN(C(=O)Cc3ccccc3)CC2)cc1,-20%,-3%,/,?
Cc1ncc(C[n+]2csc(CCOP(=O)(O)O)c2C)c(N)n1,-11%,/,15%,-10%
Cn1cc[n+](C)c1P(=S)(c1ccccc1)c1ccccc1,21µM*,-2%,-5%,10µM*
CS(=O)(=O)c1ccc(C2=C(CNC(=O)c3ccncc3)[C@H]3CC[C@@H](C2)N3Cc2ccco2)cc1,-3%,-1%,/,3%
CN1CC=C2C(C#N)=C(N)C(C#N)(C#N)C(c3ccncc3)C2C1 (configuration not stated),?,28µM*,2%,?
C=CC1CC=CCC1 (configuration not stated),/,/,9%,/
CCn1cc2nc(SCc3c(F)cccc3Cl)n(CCc3ccccc3)c(=O)c2n1,23µM*,-5%,5%,15µM*
CC1=NN=C(c2ccc(N)cc2)c2cc3c(cc2C1)OCO3,27µM*,-4%,-7%[56.1 µM],30µM*
O=c1c2ccccc2nc(/C=C\c2ccccc2[N+](=O)[O-])n1-c1ccccc1O,23µM*,/,7%,?
